PubChem BioAssay (NCI)
The panel holds about 79,000 compounds, 15% with a hit somewhere; the sample as a whole holds those more often. Values without a mark were called inactive. Calls of active or inactive are those of the source. No stated cut-off is given here; in the data, active means growth inhibition above about 70%; inactive means the rest.

Assays:
[1] = NCI Yeast Anticancer Drug Screen. Data for the rad52 strain (AID 147);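 further: 0% = growth of vehicle-treated control cultures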; settings: S. cerevisiae rad52 mutant growth inhibition, hits give high values
Summary of the method: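 Here a repair-compromised yeast strain receives each compound; its growth is then quantified and normalised to vehicle-only controls.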

[2] = NCI Yeast Anticancer Drug Screen. Data for the wt1 strain (AID 149);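 further: 0% = growth of vehicle-treated wt1 cultures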; settings: S. cerevisiae wt1 strain (SPY 50644) growth inhibition, hits give high values
Summary of the method: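 Yeast wt1 strain exposed to compounds; growth inhibition measured relative to vehicle-treated controls.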

[3] = NCI Yeast Anticancer Drug Screen. Data for the rad50EPP+ strain (AID 151);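 further: 0% = growth of vehicle-treated control cultures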; settings: S. cerevisiae rad50 mutant strain, hits give high values
Summary of the method: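 Read-out is yeast growth inhibition relative to vehicle; cells used were the rad50EPP+ strain.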

[4] = NCI Yeast Anticancer Drug Screen. Data for the mgt1 strain (AID 153); settings: S. cerevisiae mgt1 mutant growth inhibition, hits give high values
Summary of the method: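 Measured: inhibition of mgt1 yeast growth by compound, normalized to vehicle-treated cultures.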

[5] = NCI Yeast Anticancer Drug Screen. Data for the rad50 strain (AID 155);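 further: 0% = growth of vehicle-only cultures of the same strain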; settings: S. cerevisiae rad50 strain growth inhibition, hits give high values
Summary of the method: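 Yeast carrying a defined DNA repair defect were exposed to test compounds, and growth was compared with vehicle-treated controls to give percent inhibition.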

[6] = NCI Yeast Anticancer Drug Screen. Data for the mec2-1 strain (AID 157); settings: S. cerevisiae mec2-1 strain, hits give high values
Summary of the method: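 Using mec2-1 yeast: add compound, measure growth, express inhibition versus vehicle-treated cultures.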

[7] = NCI Yeast Anticancer Drug Screen. Data for the rad14 strain (AID 159);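 further: 0% = growth of vehicle-treated control cultures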; settings: S. cerevisiae rad14 strain growth inhibition, hits give high values
Summary of the method: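 Yeast cells carrying a defined DNA-repair defect were exposed to compounds, and growth inhibition was calculated relative to vehicle-treated control cultures.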

[8] = NCI Yeast Anticancer Drug Screen. Data for the sgs1 mgt1 strain (AID 161);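 further: 0% = growth of cultures given vehicle only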; settings: S. cerevisiae sgs1 mgt1 strain, hits give high values
Summary of the method: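 Compounds are added to genetically altered yeast, and growth is compared with cultures given vehicle alone to give percent inhibition.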

[9] = NCI Yeast Anticancer Drug Screen. Data for the CLN2oe strain (AID 163);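 further: 0% = growth of vehicle-only control cultures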; settings: S. cerevisiae CLN2oe strain, hits give high values
Summary of the method: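 Whole-cell yeast growth assay. A strain engineered for altered cell-cycle control received compound, and inhibition relative to vehicle-treated cultures was recorded.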

[10] = NCI Yeast Anticancer Drug Screen. Data for the cln2 rad14 strain (AID 165);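 further: 0% = growth equal to vehicle treated cultures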; settings: S. cerevisiae cln2 rad14 strain, hits give high values
Summary of the method: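 Yeast strain cln2 rad14, bearing defects in cell cycle control and DNA repair, serves as the test system; values reflect growth inhibition compared with vehicle.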

[11] = NCI Yeast Anticancer Drug Screen. Data for the bub3 strain (AID 167); settings: S. cerevisiae bub3 mutant strain, hits give high values
Summary of the method: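 Compounds were applied to a genetically altered yeast strain carrying a cell-cycle control defect. Growth inhibition was scored against vehicle-treated controls.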

[12] = NCI Yeast Anticancer Drug Screen. Data for the wt2 strain (AID 169);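 further: 0% = growth of vehicle-treated yeast cultures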; settings: S. cerevisiae wt2 strain growth inhibition, hits give high values
Summary of the method: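 Treated yeast vs. vehicle-treated yeast: growth inhibition determined.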

[13] = NCI Yeast Anticancer Drug Screen. Data for the mlh1 strain (AID 171);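 further: 0% = growth of vehicle-treated control cultures of the same strain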; settings: S. cerevisiae mlh1 strain growth inhibition, hits give high values
Summary of the method: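 A yeast strain with a defined genetic lesion serves as the test organism. Cultures receive compound or vehicle, and growth is measured.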

[14] = NCI Yeast Anticancer Drug Screen. Data for the sgs1 strain (AID 173);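 further: 0% = growth of vehicle-only control cultures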; settings: S. cerevisiae sgs1 mutant, hits give high values
Summary of the method: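 A genetically defined yeast mutant is incubated with the test compound, and its growth is compared to that of the same strain given vehicle.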

[15] = NCI Yeast Anticancer Drug Screen. Data for the mlh1 rad18 strain (AID 175); settings: S. cerevisiae mlh1 rad18 strain growth inhibition, hits give high values
Summary of the method: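 Steps: expose repair-defective yeast to compound; measure growth; express inhibition against vehicle-treated controls.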

[16] = NCI Yeast Anticancer Drug Screen. Data for the rad18 strain (AID 177); settings: S. cerevisiae rad18 mutant growth inhibition, hits give high values
Summary of the method: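 Measured value is growth inhibition of a yeast strain bearing a DNA repair alteration, referenced to vehicle-treated cells.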

[17] = at 5.0 µM (retest, dose inferred, filed as 0.5)
[18] = at 50.0 µM (retest, dose inferred, filed as 5.0)

## COC(=O)c1ccc(CCC2=CC(=O)C(Br)=CC2=O)cc1
[1]; at 1.2 µM
  growth inhibition: 17%
[1]; at 3.7 µM
  growth inhibition: 35%
[1]; at 11.0 µM
  growth inhibition: 47%
[1]; at 33.0 µM
  growth inhibition: 52%
[1]; at 100.0 µM
  growth inhibition: 72% (active)
[2]; at 1.2 µM
  growth inhibition: 4%
[2]; at 3.7 µM
  growth inhibition: 3%
[2]; at 11.0 µM
  growth inhibition: 4%
[2]; at 33.0 µM
  growth inhibition: 12%
[2]; at 100.0 µM
  growth inhibition: 28%
[3]; at 1.2 µM
  growth inhibition: 2%
[3]; at 3.7 µM
  growth inhibition: 37%
[3]; at 11.0 µM
  growth inhibition: 42%
[3]; at 33.0 µM
  growth inhibition: 62%
[3]; at 100.0 µM
  growth inhibition: 88% (active)
[4]; at 1.2 µM
  growth inhibition: -6%
[4]; at 3.7 µM
  growth inhibition: -1%
[4]; at 11.0 µM
  growth inhibition: -4%
[4]; at 33.0 µM
  growth inhibition: -7%
[4]; at 100.0 µM
  growth inhibition: 24%
[5]; at 1.2 µM
  growth inhibition: -3%
[5]; at 3.7 µM
  growth inhibition: 14%
[5]; [17]
  growth inhibition: 12%
[5]; at 11.0 µM
  growth inhibition: 15%
[5]; at 33.0 µM
  growth inhibition: 18%
[5]; [18]
  growth inhibition: 99% (active)
[5]; at 50.0 µM
  growth inhibition: 61.1%
[5]; at 100.0 µM
  growth inhibition: 34%
[6]; at 1.2 µM
  growth inhibition: -7%
[6]; at 3.7 µM
  growth inhibition: -15%
[6]; [17]
  growth inhibition: 44%
[6]; at 11.0 µM
  growth inhibition: -12%
[6]; at 33.0 µM
  growth inhibition: -12%
[6]; [18]
  growth inhibition: 98% (active)
[6]; at 50.0 µM
  growth inhibition: 68.2%
[6]; at 100.0 µM
  growth inhibition: 19%
[7]; at 1.2 µM
  growth inhibition: -6%
[7]; at 3.7 µM
  growth inhibition: 1%
[7]; at 11.0 µM
  growth inhibition: 5%
[7]; at 33.0 µM
  growth inhibition: 8%
[7]; at 100.0 µM
  growth inhibition: 54%
[8]; [17]
  growth inhibition: 10%
[8]; [18]
  growth inhibition: 0%
[8]; at 50.0 µM
  growth inhibition: 20.3%
[9]; at 1.2 µM
  growth inhibition: -11%
[9]; at 3.7 µM
  growth inhibition: -5%
[9]; at 11.0 µM
  growth inhibition: 10%
[9]; at 33.0 µM
  growth inhibition: 7%
[9]; at 100.0 µM
  growth inhibition: 35%
[10]; [17]
  growth inhibition: 4%
[10]; [18]
  growth inhibition: 14%
[10]; at 50.0 µM
  growth inhibition: 38.7%
[11]; at 1.2 µM
  growth inhibition: -20%
[11]; at 3.7 µM
  growth inhibition: -11%
[11]; [17]
  growth inhibition: 8%
[11]; at 11.0 µM
  growth inhibition: -9%
[11]; at 33.0 µM
  growth inhibition: -5%
[11]; [18]
  growth inhibition: 6%
[11]; at 50.0 µM
  growth inhibition: 23.1%
[11]; at 100.0 µM
  growth inhibition: 29%
[12]; at 1.2 µM
  growth inhibition: -12%
[12]; at 3.7 µM
  growth inhibition: 7%
[12]; at 11.0 µM
  growth inhibition: 39%
[12]; at 33.0 µM
  growth inhibition: 88% (active)
[12]; at 100.0 µM
  growth inhibition: 98% (active)
[13]; at 1.2 µM
  growth inhibition: 0%
[13]; at 3.7 µM
  growth inhibition: -4%
[13]; at 11.0 µM
  growth inhibition: -5%
[13]; at 33.0 µM
  growth inhibition: 5%
[13]; at 100.0 µM
  growth inhibition: 56%
[14]; at 1.2 µM
  growth inhibition: 8%
[14]; at 3.7 µM
  growth inhibition: 26%
[14]; at 11.0 µM
  growth inhibition: 34%
[14]; at 33.0 µM
  growth inhibition: 35%
[14]; at 100.0 µM
  growth inhibition: 70% (active)
[15]; [17]
  growth inhibition: 27%
[15]; [18]
  growth inhibition: 99% (active)
[15]; at 50.0 µM
  growth inhibition: 91.8% (active)
[16]; at 1.2 µM
  growth inhibition: -25%
[16]; at 3.7 µM
  growth inhibition: -8%
[16]; at 11.0 µM
  growth inhibition: -8%
[16]; at 33.0 µM
  growth inhibition: -25%
[16]; at 100.0 µM
  growth inhibition: 40%

## O=C(c1ccc(Cl)cc1)C1OC12C(=O)Nc1ccccc12 (stereo not drawn)
[1]; at 1.2 µM
  growth inhibition: 20%
[1]; at 3.7 µM
  growth inhibition: 99% (active)
[1]; at 11.0 µM
  growth inhibition: 99% (active)
[1]; at 33.0 µM
  growth inhibition: 99% (active)
[1]; at 100.0 µM
  growth inhibition: 99% (active)
[2]; at 1.2 µM
  growth inhibition: 1%
[2]; at 3.7 µM
  growth inhibition: 25%
[2]; at 11.0 µM
  growth inhibition: 98% (active)
[2]; at 33.0 µM
  growth inhibition: 98% (active)
[2]; at 100.0 µM
  growth inhibition: 99% (active)
[3]; at 1.2 µM
  growth inhibition: 17%
[3]; at 3.7 µM
  growth inhibition: 99% (active)
[3]; at 11.0 µM
  growth inhibition: 99% (active)
[3]; at 33.0 µM
  growth inhibition: 99% (active)
[3]; at 100.0 µM
  growth inhibition: 99% (active)
[4]; at 1.2 µM
  growth inhibition: 31%
[4]; at 3.7 µM
  growth inhibition: 100% (active)
[4]; at 11.0 µM
  growth inhibition: 100% (active)
[4]; at 33.0 µM
  growth inhibition: 100% (active)
[4]; at 100.0 µM
  growth inhibition: 99% (active)
[5]; at 1.2 µM
  growth inhibition: 13%
[5]; at 3.7 µM
  growth inhibition: 99% (active)
[5]; [17]
  growth inhibition: 100% (active)
[5]; at 11.0 µM
  growth inhibition: 99% (active)
[5]; at 33.0 µM
  growth inhibition: 99% (active)
[5]; [18]
  growth inhibition: 99% (active)
[5]; at 50.0 µM
  growth inhibition: 99.5% (active)
[5]; at 100.0 µM
  growth inhibition: 99% (active)
[6]; at 1.2 µM
  growth inhibition: 38%
[6]; at 3.7 µM
  growth inhibition: 99% (active)
[6]; [17]
  growth inhibition: 100% (active)
[6]; at 11.0 µM
  growth inhibition: 99% (active)
[6]; at 33.0 µM
  growth inhibition: 99% (active)
[6]; [18]
  growth inhibition: 100% (active)
[6]; at 50.0 µM
  growth inhibition: 99.7% (active)
[6]; at 100.0 µM
  growth inhibition: 99% (active)
[7]; at 1.2 µM
  growth inhibition: 24%
[7]; at 3.7 µM
  growth inhibition: 99% (active)
[7]; at 11.0 µM
  growth inhibition: 99% (active)
[7]; at 33.0 µM
  growth inhibition: 99% (active)
[7]; at 100.0 µM
  growth inhibition: 99% (active)
[8]; [17]
  growth inhibition: 100% (active)
[8]; [18]
  growth inhibition: 100% (active)
[8]; at 50.0 µM
  growth inhibition: 99.5% (active)
[9]; at 1.2 µM
  growth inhibition: 5%
[9]; at 3.7 µM
  growth inhibition: 40%
[9]; at 11.0 µM
  growth inhibition: 99% (active)
[9]; at 33.0 µM
  growth inhibition: 99% (active)
[9]; at 100.0 µM
  growth inhibition: 98% (active)
[10]; [17]
  growth inhibition: 100% (active)
[10]; [18]
  growth inhibition: 100% (active)
[10]; at 50.0 µM
  growth inhibition: 99.7% (active)
[11]; at 1.2 µM
  growth inhibition: 43%
[11]; at 3.7 µM
  growth inhibition: 99% (active)
[11]; [17]
  growth inhibition: 100% (active)
[11]; at 11.0 µM
  growth inhibition: 99% (active)
[11]; at 33.0 µM
  growth inhibition: 99% (active)
[11]; [18]
  growth inhibition: 100% (active)
[11]; at 50.0 µM
  growth inhibition: 99.7% (active)
[11]; at 100.0 µM
  growth inhibition: 99% (active)
